# Test results from the supplement of paper PMC12067093, “Discovery and optimisation of a covalent ligand for TRIM25 and its application to targeted protein ubiquitination” (Chemical Science, 2025).
# Of roughly 21,000 targets only a part is listed; those with the largest changes were picked by preference.
# Compound: Cc1cc(ccc1-c1ccccc1)C(=O)N1CCCN(CC1)C(=O)CCl [compound 10]
# Test: probe-labelled cysteine peptide fold change vs DMSO (competition) (log2 fold change); higher = less target engagement (more negative = stronger competition)
# Conditions: THP-1, incubation time: 4 h
# 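Further: competitive profiling in live THP-1 cells: cysteine peptides tagged with an iodoacetamide desthiobiotin (IA-DTB) probe, intensity after compound treatment relative to DMSO-treated cells.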
# Sequence of UniProt P10599 (P10599 whole entry, looked up): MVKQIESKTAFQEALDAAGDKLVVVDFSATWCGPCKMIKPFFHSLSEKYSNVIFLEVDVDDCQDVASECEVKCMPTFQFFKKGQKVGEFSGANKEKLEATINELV
# Sequence of UniProt Q9NP79 (Q9NP79 whole entry, looked up): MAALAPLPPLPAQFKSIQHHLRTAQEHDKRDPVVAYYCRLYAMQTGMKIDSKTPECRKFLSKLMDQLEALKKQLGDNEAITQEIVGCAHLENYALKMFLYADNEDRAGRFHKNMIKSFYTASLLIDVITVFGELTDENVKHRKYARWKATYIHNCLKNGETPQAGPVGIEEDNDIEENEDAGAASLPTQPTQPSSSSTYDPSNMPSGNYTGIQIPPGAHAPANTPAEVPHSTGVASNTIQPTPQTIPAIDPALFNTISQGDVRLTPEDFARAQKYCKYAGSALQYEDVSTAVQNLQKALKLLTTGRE
# Sequence of UniProt P22695 (P22695 whole entry, looked up): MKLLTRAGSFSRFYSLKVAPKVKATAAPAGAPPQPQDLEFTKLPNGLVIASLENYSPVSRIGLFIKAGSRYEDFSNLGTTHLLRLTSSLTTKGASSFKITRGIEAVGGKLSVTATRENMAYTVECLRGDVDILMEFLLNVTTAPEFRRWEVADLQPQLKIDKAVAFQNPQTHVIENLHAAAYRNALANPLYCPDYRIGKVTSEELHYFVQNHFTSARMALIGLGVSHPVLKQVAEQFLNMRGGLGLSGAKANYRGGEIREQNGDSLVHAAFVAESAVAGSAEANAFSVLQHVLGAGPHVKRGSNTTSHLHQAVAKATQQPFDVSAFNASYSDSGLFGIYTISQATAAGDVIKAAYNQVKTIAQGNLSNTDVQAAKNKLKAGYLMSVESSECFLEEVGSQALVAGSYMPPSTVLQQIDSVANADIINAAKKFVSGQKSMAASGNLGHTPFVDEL
# Sequence of UniProt Q4G0F5 (Q4G0F5 whole entry, looked up): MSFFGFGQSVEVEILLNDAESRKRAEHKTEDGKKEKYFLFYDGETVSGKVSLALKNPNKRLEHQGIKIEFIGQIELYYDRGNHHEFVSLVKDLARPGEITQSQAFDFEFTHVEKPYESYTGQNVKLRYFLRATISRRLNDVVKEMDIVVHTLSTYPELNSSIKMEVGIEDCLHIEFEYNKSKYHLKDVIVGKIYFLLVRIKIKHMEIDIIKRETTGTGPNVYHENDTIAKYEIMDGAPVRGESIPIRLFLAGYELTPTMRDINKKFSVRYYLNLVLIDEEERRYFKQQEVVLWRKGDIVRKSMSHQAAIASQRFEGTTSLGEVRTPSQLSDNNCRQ
# Sequence of UniProt Q9NPG3 (Q9NPG3 whole entry, looked up): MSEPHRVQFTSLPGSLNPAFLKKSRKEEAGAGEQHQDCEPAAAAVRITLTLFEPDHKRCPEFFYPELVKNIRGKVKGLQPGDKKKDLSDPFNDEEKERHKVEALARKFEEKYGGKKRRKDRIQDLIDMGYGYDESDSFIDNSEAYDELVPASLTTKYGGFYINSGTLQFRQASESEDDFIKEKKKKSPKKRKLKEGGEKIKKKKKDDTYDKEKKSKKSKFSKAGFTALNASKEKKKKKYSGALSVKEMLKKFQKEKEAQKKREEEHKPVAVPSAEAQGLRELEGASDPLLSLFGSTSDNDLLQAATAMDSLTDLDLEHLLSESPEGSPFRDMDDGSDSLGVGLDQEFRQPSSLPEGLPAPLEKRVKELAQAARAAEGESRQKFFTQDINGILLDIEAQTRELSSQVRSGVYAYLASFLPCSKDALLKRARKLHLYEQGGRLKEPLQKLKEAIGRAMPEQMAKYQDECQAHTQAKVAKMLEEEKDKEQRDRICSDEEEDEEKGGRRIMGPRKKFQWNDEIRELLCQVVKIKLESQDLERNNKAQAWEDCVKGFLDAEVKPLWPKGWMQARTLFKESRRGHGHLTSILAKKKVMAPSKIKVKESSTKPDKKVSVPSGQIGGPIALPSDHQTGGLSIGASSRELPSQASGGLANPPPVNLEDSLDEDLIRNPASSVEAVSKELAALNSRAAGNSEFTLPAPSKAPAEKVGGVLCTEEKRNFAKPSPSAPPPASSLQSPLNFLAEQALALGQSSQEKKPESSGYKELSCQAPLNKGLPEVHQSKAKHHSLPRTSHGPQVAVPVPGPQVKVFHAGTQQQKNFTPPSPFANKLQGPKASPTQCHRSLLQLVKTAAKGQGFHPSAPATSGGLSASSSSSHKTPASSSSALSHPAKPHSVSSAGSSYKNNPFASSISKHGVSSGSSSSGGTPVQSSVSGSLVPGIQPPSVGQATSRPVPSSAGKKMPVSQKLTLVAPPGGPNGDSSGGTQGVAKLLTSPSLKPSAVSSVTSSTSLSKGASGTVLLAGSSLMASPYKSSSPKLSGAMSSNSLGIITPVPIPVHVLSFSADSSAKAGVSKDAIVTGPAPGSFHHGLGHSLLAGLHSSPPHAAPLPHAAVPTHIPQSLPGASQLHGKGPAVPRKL
# Sequence of UniProt Q15361 (Q15361 whole entry, looked up): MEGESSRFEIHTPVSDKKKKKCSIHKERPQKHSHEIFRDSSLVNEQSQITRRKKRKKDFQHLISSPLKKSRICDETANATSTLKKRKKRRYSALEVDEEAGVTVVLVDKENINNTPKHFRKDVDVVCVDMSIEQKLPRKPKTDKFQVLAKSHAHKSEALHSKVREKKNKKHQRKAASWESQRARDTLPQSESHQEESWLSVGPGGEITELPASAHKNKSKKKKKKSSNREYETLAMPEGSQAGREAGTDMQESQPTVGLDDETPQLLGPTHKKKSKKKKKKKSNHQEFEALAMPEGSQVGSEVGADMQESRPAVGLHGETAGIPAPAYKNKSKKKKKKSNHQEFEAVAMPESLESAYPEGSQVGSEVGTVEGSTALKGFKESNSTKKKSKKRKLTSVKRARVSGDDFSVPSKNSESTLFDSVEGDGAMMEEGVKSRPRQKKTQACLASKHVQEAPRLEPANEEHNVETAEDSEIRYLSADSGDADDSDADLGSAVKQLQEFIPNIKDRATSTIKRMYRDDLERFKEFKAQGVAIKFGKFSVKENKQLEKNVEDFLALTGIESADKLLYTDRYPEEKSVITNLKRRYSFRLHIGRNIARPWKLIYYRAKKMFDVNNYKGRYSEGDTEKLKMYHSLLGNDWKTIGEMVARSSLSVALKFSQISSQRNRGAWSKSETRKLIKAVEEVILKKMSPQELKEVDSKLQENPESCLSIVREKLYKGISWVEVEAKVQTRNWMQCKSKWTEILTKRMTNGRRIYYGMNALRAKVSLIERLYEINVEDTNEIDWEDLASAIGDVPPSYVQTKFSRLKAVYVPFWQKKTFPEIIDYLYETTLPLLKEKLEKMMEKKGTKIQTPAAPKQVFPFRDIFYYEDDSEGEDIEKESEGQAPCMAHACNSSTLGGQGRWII
# Sequence of UniProt O15164 (O15164 whole entry, looked up): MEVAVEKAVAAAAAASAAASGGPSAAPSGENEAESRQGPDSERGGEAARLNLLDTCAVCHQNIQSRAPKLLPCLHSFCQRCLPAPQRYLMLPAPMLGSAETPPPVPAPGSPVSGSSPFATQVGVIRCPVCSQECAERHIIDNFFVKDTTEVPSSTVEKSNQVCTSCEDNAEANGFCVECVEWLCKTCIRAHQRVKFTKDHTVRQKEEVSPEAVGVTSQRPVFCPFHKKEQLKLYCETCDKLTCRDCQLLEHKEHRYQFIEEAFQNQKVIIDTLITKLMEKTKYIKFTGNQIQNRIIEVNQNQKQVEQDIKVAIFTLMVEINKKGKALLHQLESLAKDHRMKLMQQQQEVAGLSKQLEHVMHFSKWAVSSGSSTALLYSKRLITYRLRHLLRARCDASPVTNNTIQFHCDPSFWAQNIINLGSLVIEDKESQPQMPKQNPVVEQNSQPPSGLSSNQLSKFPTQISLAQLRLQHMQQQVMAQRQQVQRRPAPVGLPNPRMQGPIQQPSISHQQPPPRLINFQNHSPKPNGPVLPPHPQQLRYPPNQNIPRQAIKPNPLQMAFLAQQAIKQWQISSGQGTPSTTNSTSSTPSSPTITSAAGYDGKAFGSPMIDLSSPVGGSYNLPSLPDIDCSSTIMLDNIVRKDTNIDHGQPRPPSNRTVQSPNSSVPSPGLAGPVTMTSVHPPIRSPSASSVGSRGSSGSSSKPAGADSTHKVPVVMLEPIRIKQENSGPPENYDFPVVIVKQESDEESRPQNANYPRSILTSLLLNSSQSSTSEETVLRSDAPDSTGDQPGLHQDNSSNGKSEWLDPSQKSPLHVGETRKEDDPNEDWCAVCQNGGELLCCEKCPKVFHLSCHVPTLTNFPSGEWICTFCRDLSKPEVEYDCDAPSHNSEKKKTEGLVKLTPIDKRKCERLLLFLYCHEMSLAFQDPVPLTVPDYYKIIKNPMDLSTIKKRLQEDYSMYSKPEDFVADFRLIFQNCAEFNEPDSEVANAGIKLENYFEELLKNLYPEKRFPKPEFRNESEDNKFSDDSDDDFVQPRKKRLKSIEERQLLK
# Sequence of UniProt Q8NEZ2 (Q8NEZ2 whole entry): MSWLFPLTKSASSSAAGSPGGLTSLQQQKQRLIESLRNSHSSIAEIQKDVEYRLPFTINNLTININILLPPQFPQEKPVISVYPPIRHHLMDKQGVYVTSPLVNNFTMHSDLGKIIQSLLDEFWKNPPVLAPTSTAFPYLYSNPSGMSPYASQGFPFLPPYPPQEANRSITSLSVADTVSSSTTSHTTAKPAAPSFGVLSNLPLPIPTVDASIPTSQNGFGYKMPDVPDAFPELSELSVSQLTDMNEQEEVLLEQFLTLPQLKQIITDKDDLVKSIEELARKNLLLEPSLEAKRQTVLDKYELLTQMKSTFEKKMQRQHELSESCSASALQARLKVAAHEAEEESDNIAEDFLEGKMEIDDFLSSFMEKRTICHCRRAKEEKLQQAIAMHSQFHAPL
# Sequence of UniProt O14933 (O14933 whole entry, looked up): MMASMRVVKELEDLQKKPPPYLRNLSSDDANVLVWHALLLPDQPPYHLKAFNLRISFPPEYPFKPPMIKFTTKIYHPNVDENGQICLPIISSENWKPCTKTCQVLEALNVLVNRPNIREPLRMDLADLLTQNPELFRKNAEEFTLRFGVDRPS
Target,probe-labelled cysteine peptide fold change (10 µM),probe-labelled cysteine peptide fold change (50 µM)
UBXN7_O94888_478_KLSHLDYDITLQEAGLCPQETVFVQER (UniProt O94888),0.134,-0.0436
UBA6_A0AVT1_721_ALQLLHCFPLDIR,0.0248,0.215
UBE2G2_P60604_75_FTCEMFHPNIYPDGR (UniProt P60604),-0.0589,-0.214
TRRAP_Q9Y4A5_3535_IYPYLVMNDACLTESR (UniProt Q9Y4A5),-0.136,-0.0829
TXNIP_Q9H3M7_170_KVSCMFIPDGR (UniProt Q9H3M7),0.205,-1.47
UTP20_O75691_242_NMFHSCTGQAVK (UniProt O75691),-0.122,0.227
VAPA_Q9P0L0_128_CVFEMPNENDK (UniProt Q9P0L0),-0.217,-0.121
TRAPPC11_Q7Z392_615_ADCPHPIR (UniProt Q7Z392),0.126,0.142
VAV3_Q9UKW4_187_CPENDIR (UniProt Q9UKW4),-0.136,-0.136
USP9Y_O00507_674_DGQLWLCAPQAK (UniProt O00507),-0.00329,-0.161
TPRKB_Q9Y3C4_167_LSSQEESIGTLLDAIICR (UniProt Q9Y3C4),0.0132,-0.163
UBR7_Q8N806_155_RPYPDPEDEIPDEMIQCVVCEDWFHGR (UniProt Q8N806),0.0312,0.0116
VPS26B_Q4G0F5_334_TPSQLSDNNCRQ (UniProt Q4G0F5),-0.205,-0.321
UROS_P10746_143_ESSALPLLFPCGNLKR (UniProt P10746),-0.128,-0.405
TTF1_Q15361_445_KTQACLASK (UniProt Q15361),-0.039,-0.411
TRPM2_O94759_72_ECVYFVESSK (UniProt O94759),-0.0415,-0.249
TTC17_Q96AE7_725_CPECENSLK (UniProt Q96AE7),0.113,0.453
UBE2L6_O14933_86+98_IYHPNVDENGQICLPIISSENWKPCTK (UniProt O14933),-0.606,-1.39
TTLL12_Q14166_361_PGVLLNQFPCENLLTVK (UniProt Q14166),-0.00778,-0.111
TXNRD2_Q9NNW7_279_GCAPSR (UniProt Q9NNW7),0.0601,1.36
UBA1_P22314_711_SLVLQRPQTWADCVTWACHHWHTQYSNNIR (UniProt P22314),-0.12,0.238
TRNT1_Q96Q11_373_YQGEHCLLK (UniProt Q96Q11),-0.39,-1.54
VPS37A_Q8NEZ2_375_TICHCR (UniProt Q8NEZ2),0.41,1.08
TXNRD2_Q9NNW7_523_SGLDPTVTGCUG (UniProt Q9NNW7),-1.15,-2.15
USP24_Q9UPU5_995_QLCSPVDNIQIFTNDSLLTVNK (UniProt Q9UPU5),0.165,0.107
TRMT11_Q7Z4G4_161_KPQHVFSVLEDYGLDPNCIPENPHNIYFGR (UniProt Q7Z4G4),-0.0115,-0.0241
UBR7_Q8N806_155+158_RPYPDPEDEIPDEMIQCVVCEDWFHGR (UniProt Q8N806),-0.195,-1.14

Target,probe-labelled cysteine peptide fold change (10 µM),probe-labelled cysteine peptide fold change (50 µM)
TXNDC9_O14530_94_ESENVVCHFYR (UniProt O14530),-0.0612,-0.0184
USP16_Q9Y5T5_24_TVPIDDSSETLEPVCR (UniProt Q9Y5T5),-0.224,-0.204
TXNDC5_Q8NBS9_353_FYAPWCGHCK (UniProt Q8NBS9),-0.372,-1.61
UNC45A_Q9H3U1_503_ALVGLCK (UniProt Q9H3U1),0.0377,-0.217
UGGT1_Q9NYU2_880_MDFILSHAVYCR (UniProt Q9NYU2),0.117,0.39
USP19_O94966_1169_EEQLPSYDLYAVINHYGGMIGGHYTACAR (UniProt O94966),-0.00515,0.0872
TPP1_O14773_365_GLTLLFASGDSGAGCWSVSGR (UniProt O14773),-0.146,0.0356
UBAP1_Q9NZ09_243_ATLDFKPLHKPNGFITLPQLGNCEK (UniProt Q9NZ09),-0.239,-1.36
USP8_P40818_809_NCYQDDINR (UniProt P40818),-0.199,-1.27
UGGT1_Q9NYU2_1475+1479_SLPQEWLWCETWCDDASK (UniProt Q9NYU2),-0.291,-0.0794
VLDLR_P98155_251_CPASEIQCGSGECIHK (UniProt P98155),-0.12,-0.248
TRIM25_Q14258_506_FTYCSQVLGLHCYK (UniProt Q14258),-1.09,-4.87
UROS_P10746_119_IGLDTEGETCGNAEK (UniProt P10746),-0.0553,-0.0029
TRMT10C_Q7L0Y3_78_SSVQEECVSTISSSKDEDPLAATR (UniProt Q7L0Y3),-0.141,-0.518
TRRAP_Q9Y4A5_2513_STPIGTSCQGAMLPSITNVINLADSHDR (UniProt Q9Y4A5),0.223,0.295
TRPM7_Q96QT4_1411_FFVSTPSQPSCK (UniProt Q96QT4),-0.337,-0.544
USP3_Q9Y6I4_98_CDDFVVNDTK (UniProt Q9Y6I4),-0.0308,-0.0909
TRIM24_O15164_127+134_CPVCSQECAER (UniProt O15164),0.118,-0.0216
UBR4_Q5T4S7_2618+2619_QLEGDCCSFITQLVNHFWK (UniProt Q5T4S7),0.0442,-1.45
UBA7_P41226_829_CQNYGIPPVNR (UniProt P41226),-0.03,0.153
USP15_Q9Y4E8_633+634_ISTETEETEGSLHCCK (UniProt Q9Y4E8),-0.567,-1.51
UBR4_Q5T4S7_2554_AVQCLNTSSK (UniProt Q5T4S7),-0.27,-0.543
UBR4_Q5T4S7_2619_QLEGDCCSFITQLVNHFWK (UniProt Q5T4S7),-0.0425,-0.45
UVRAG_Q9P2Y5_186_TILLQVDQNCVR (UniProt Q9P2Y5),-0.089,-0.0238
TRANK1_O15050_1930_QHGCLLEAAR (UniProt O15050),-0.0687,-0.106
USP19_O94966_656+659_LVCPVCAK (UniProt O94966),-0.159,-1.2
TRIM59_Q8IWR1_10+13_MHNFEEELTCPICYSIFEDPR<|>IFT80_Q9P2H3-3_10+13_MHNFEEELTCPICYSIFEDPR (UniProt Q9P2H3+Q8IWR1),-0.194,-1.63

Target,probe-labelled cysteine peptide fold change (10 µM),probe-labelled cysteine peptide fold change (50 µM)
TXN_P10599_32_LVVVDFSATWCGPCK (UniProt P10599),-0.415,-0.638
UQCRC2_P22695_192_NALANPLYCPDYR (UniProt P22695),0.015,0.158
UHRF1BP1L_A0JNW5_398_NGWANELLHEFECNVEMLK (UniProt A0JNW5),-0.0203,-0.158
UBR1_Q8IWV7_1603_NSLIELPDDYSCLLNQASHFR (UniProt Q8IWV7),-0.114,-0.631
USP3_Q9Y6I4_385_SFTDLEELDETELYMCHK (UniProt Q9Y6I4),-0.114,-0.984
VCPIP1_Q96JH7_207+219_SQECLIPVHVDGDGHCLVHAVSR (UniProt Q96JH7),-1.2,-1.48
U2SURP_O15042_918_EKDECTPTRK (UniProt O15042),-0.0489,0.231
VTA1_Q9NP79_87_QLGDNEAITQEIVGCAHLENYALK (UniProt Q9NP79),0.0147,0.136
USP48_Q86UV5_145_DYEPQTICEHLQYLFALLQNSNRR (UniProt Q86UV5),0.119,0.166
VCPIP1_Q96JH7_219_SQECLIPVHVDGDGHCLVHAVSR (UniProt Q96JH7),-2.4,< -5
USP40_Q9NVE5_50_NQGGTCYLNSLLQTLHFTPEFR (UniProt Q9NVE5),-0.592,-1.83
TRMT2A_Q8IZ69_463_VIGVELCPEAVEDAR (UniProt Q8IZ69),-0.181,-1.16
TXN2_Q99757_93_VVNSETPVVVDFHAQWCGPCK (UniProt Q99757),-1.34,-1.7
TRNAU1AP_Q9NX07_157_ALTECQGAVGLGSKPVR (UniProt Q9NX07),-0.212,-0.171
TXNIP_Q9H3M7_170_VSCMFIPDGR (UniProt Q9H3M7),0.0303,-1.26
VCPIP1_Q96JH7_469+472_CLLCGALSELHVPPEWLAPGGK (UniProt Q96JH7),-0.12,0.233
UBN1_Q9NPG3_765_ELSCQAPLNK (UniProt Q9NPG3),-0.169,-0.168
TRIM5_Q9C035_95_VDHCAR (UniProt Q9C035),-0.107,-0.113
TXNDC5_Q8NBS9_350+353_FYAPWCGHCK (UniProt Q8NBS9),-0.375,-1.05
UBR5_O95071_572_VGVLMESVWNMNDSCR (UniProt O95071),-0.0405,0.0537
TUBA3C_P0DPH7_4+20+25_MRECISIHVGQAGVQIGNACWELYCLEHGIQPDGQMPSDK<|>TUBA3D_P68363_4+20+25_MRECISIHVGQAGVQIGNACWELYCLEHGIQPDGQMPSDK<|>TUBA1B_Q6PEY2_4+20+25_MRECISIHVGQAGVQIGNACWELYCLEHGIQPDGQMPSDK<|>TUBA3E_Q9BQE3_4+20+25_MRECISIHVGQAGVQIGNACWELYCLEHGIQPDGQMPSDK (UniProt Q9BQE3+Q6PEY2+P68363+P0DPH7),0.318,0.131
UBR2_Q8IWV8_1717_GNPLHLCK (UniProt Q8IWV8),-0.263,-1.31
TRIM25_Q14258_119_TCLVCMASFCQEHLQPHFDSPAFQDHPLQPPVR (UniProt Q14258),0.371,0.313
UBR2_Q8IWV8_1360_ILSDEDKPLFGPLPCR (UniProt Q8IWV8),-0.203,-0.412
UQCRC1_P31930_154_AVELLGDIVQNCSLEDSQIEK (UniProt P31930),0.114,0.272
